# In the library only some 12% were active in any assay of this set; here they are far more common.
# JMJD2A Tudor inh – qHTS Assay for Inhibitors of JMJD2A-Tudor Domain | AID 504339, 2011 | AlphaScreen JMJD2A-Tudor / H3K4me3 peptide binding | Lysine-specific demethylase 4A (Homo sapiens), O75164 | Potency, µM (titrated, usually from 114 µM), inactives show at the highest dose activity change, negative = inhibition, actives largely listed as inhibitors | 390,000 tested, 4.4% active; also: % is scaled to controls: 0 for no effect and ±100 for the full control effect; nearly all actives have a fitted effect of over 50% in size
# G9a block – qHTS Assay for Inhibitors of Histone Lysine Methyltransferase G9a. G9a H3K9 monomethylation, AlphaScreen, 2 h. Histone-lysine N-methyltransferase EHMT2 (Homo sapiens), Q96KQ7. Potency, µM (series often up to 102 µM), without a hit: top-dose activity, negative = inhibition, hits mostly inhibitors. 350,000 tested, 8.8% active; also: % is scaled to controls: 0 for no effect and ±100 for the full control effect; nearly all actives have a fitted effect of over 75% in size
#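 Using a bead-based AlphaScreen, monomethylated H3K9 product from 2 h room-temperature reactions (G9a 20 nM, peptide 500 nM, SAM 20 uM) was detected with 0.5 ug/mL rabbit anti-H3K9me1 antibody.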
# Sfp PPTase inh – qHTS Assay for Inhibitors of Bacillus subtilis Sfp phosphopantetheinyl transferase (PPTase) | 4'-phosphopantetheinyl transferase ffp (Bacillus subtilis), Q9F4F7 | Biochemical Sfp PPTase activity, qHTS | Potency, µM, inactives show largest response in the series, negative = inhibition, hits mostly inhibitors | 310,000 tested, 3.5% active | AID 1490, 2009;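 also: the enzyme is Sfp with the accession as filed and its product quenches rhodamine fluorescence; 0% = enzyme reaction without inhibitor and -100% = no enzyme wells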
#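 Step 1, compound plus 15 nM Sfp-PPTase, 15 min, room temperature. Step 2, add rhodamine-CoA (5 uM) and BHQ-2-YbbR (12.5 uM). Step 3, read 525/598 nm fluorescence at 0 and 30 min.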
# BAZ2B block – qHTS Assay for Inhibitors of BAZ2B; AlphaScreen BAZ2B-H3K14Ac peptide displacement; 360,000 tested, 4.4% active; Potency, µM (series often up to 114 µM), for the others: at the top dose activity change, negative = inhibition, usual class: inhibitors; Bromodomain adjacent to zinc finger domain protein 2B (Homo sapiens), Q9UIF8; also: % is scaled to controls: 0 for no effect and ±100 for the full control effect; nearly all actives have a fitted effect of over 60% in size
#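 Protein-peptide AlphaScreen: BAZ2B 50 nM, b-H3K14Ac 50 nM, 1x PBS pH 7.4 + 0.01% Tween-20. Preincubation 30 min RT; cpd 30 min RT (top 110 uM); beads 20 min RT, light-protected.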
# HP1b binding inh – HTS for Inhibitors of HP1-beta Chromodomain Interactions with Methylated Histone Tails; AlphaScreen HP1-beta / biotin-H3K9me3 peptide binding; 390,000 tested, 0.56% active; Potency, µM (highest dose often 114 µM), for inactives: at the top dose activity change, negative = inhibition, actives largely listed as inhibitors; Chromobox protein homolog 1 (Homo sapiens), P83916; AID 540317, 2011; also: nearly all actives have a fitted effect of over 70% in size
#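 AlphaScreen: HP1-beta (50 nM) preformed 30 min with biotin-H3(1-18)K9me3 peptide (50 nM) in PBS pH 7.4, 0.01% Tween-20. Compound added for 30 min at RT, then streptavidin donor/nickel chelate acceptor beads (10 ug/mL) for 30 min.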
# L3MBTL1 block – qHTS Assay for the Inhibitors of L3MBTL1. AlphaScreen L3MBTL1–H3K9me1 peptide binding. Potency, µM (series often up to 57.1 µM), inactives show top-dose activity, negative = inhibition, hits mostly inhibitors. 230,000 tested, 0.66% active; also: % is scaled to controls: 0 for no effect and ±100 for the full control effect; nearly all actives have a fitted effect of over 60% in size
#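 L3MBTL1 50 nM + b-AHA-H3(1-15)K9me1 75 nM, 30 min RT; compound added, 30 min RT; streptavidin donor/Ni-chelate acceptor beads 10 ug/mL each final, 30 min RT dark; AlphaScreen read.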
# The depositor's hits bear a star; ? = inconclusive; · = no result shown; ! = not confirmed by another sample; [ ] = another dose, or the depositor's remark. Calls follow the shape of the dose curve; as a rule, active = well fitted curve in the direction sought with a large enough effect; inconclusive = small, poorly fitted or top-dose-only effect, or another doubt; inactive = no such curve, though single readings can be large; an effect the other way counts as inactive or inconclusive. Potency is read from the fitted curve at half-maximal effect.
SMILES,JMJD2A Tudor inh,G9a block,Sfp PPTase inh,BAZ2B block,HP1b binding inh,L3MBTL1 block
COc1ccc(S(=O)(=O)N2CCC(C(=O)NC(C)c3ccccc3)CC2)cc1 (stereo not drawn),-1%,5%[59 µM],·,1%,39%,·
O=[N+]([O-])/C(C(Cl)=C(Cl)Cl)=C(/NC1CC1)Sc1ccccc1,?,40µM*,-14%,-24%,31%,·
O=C(Nc1cccnc1)Nc1cc(Cl)cc(Cl)c1,0%,79µM*,?,17%,33%,-8%
O=C(NCCc1ccccc1)C1CCC(CNS(=O)(=O)c2cccc3cccnc23)CC1 (stereo not drawn),-18%,-4%,7%,-3%,4%,·
Fc1ccc(C(OCCCc2cnc[nH]2)c2ccc(F)cc2)cc1,·,45µM*!,·,·,·,·
Cn1cc(S(=O)(=O)N2CCOCC2)cc1C(=O)NCc1ccc(Cl)cc1,-1%,29%,13%,-4%,29%,0%
O=C(CN1CCN(Cc2ccccc2)CC1)c1ccccc1,-16%,79µM*,13%,-34%,34%,·
COc1cc(OC)cc(C(=O)N[C@@H](CCSC)c2nc3ccccc3[nH]2)c1,?,-13%[59 µM],10%,-9%,22%,·
COc1ccc(-n2cc(-c3ccc4c(c3)OCO4)n(CC(=O)Nc3cccc(C)c3C)c2=O)c(OC)c1,?,5µM*,·,?,-20%,·
COc1cc(OC)c2ccc(=O)oc2c1C(CCN1CCOCC1)c1ccc2c(c1)OCO2 (stereo not drawn),?,-1%[59 µM],8%,·,25%,5%
O=C(/C=C/c1ccco1)N(Cc1cccc(Cl)c1)C1CCS(=O)(=O)C1 (stereo not drawn),-29%,?,32µM*,?,-8%,-15%
Cn1nc(CC#N)c2c(=N)n(N)cnc21,32µM*,·,·,·,2%,·
c1ccc(-c2ccccc2OCCN2CCCC2)cc1,22µM*,7.9µM*,-8%,56µM*,?,-13%
CC(C(=O)NCc1ccccc1Cl)n1ccc2cc(S(=O)(=O)N3CCCCC3)ccc21 (stereo not drawn),7%,?,·,-20%,44%,·
Cc1ccc2c(c1)[C@@H]1[C@H](CO2)[C@H](c2ccccc2)[C@@]2(C)C(=O)N[C@H](C)C(=O)N12,-6%,·,·,·,23%,3%
O=C(NC(=S)Nc1ncccn1)c1ccccc1Cl,?,79µM*,32µM*,-26%,21%,2%
Cc1ccccc1OCC(O)CN1CCN(C)CC1 (stereo not drawn),-27%,50µM*,-27%,?,20%,-5%
CC(=O)Nc1cccc(-c2csc(Nc3ccccn3)n2)c1,?,16%[0.0925 µM],89µM*,-11%,6%,-5%
Cc1nc(N=Nc2cc([N+](=O)[O-])ccc2Cl)c(COP(=O)(O)O)c(C=O)c1O,·,·,-21%,·,·,·
COc1ccc(NC(=O)CN(C)C(=O)Cc2ccc(-c3ccccc3)cc2)cc1,100µM*,?,·,6%,21%,-4%
COC(=O)c1ccccc1NC(=O)CN1C(=O)c2ccccc2C1=O,-11%,·,·,·,30%,·
c1ccc2c(OCCCCN3CCOCC3)cccc2c1,3.5µM*,·,-29%,50µM*,?,-5%
COC(=O)c1cc(=O)n(CCc2ccc(OC)cc2)c(=Nc2ccc(F)c(Cl)c2)s1,?,?,0%,-38%,-14%,·
CC1(C)CN=C(c2ccccc2)NC1,-10%,·,·,·,13%[57 µM],·
CCC(=O)N(Cc1cc(=O)[nH]c2ccccc12)c1cccc(C)c1,79µM*,10µM*,?,-5%,2%,-3%
SMILES,JMJD2A Tudor inh,G9a block,Sfp PPTase inh,BAZ2B block,HP1b binding inh,L3MBTL1 block
COC(=O)N1C(=O)[C@](Cc2ccccc2)(c2ccccc2)N1C(=O)OC,-17%,40µM*,-3%,-31%,43%,-1%
CCOC(=O)N/N=C1/C[C@@H](O)[C@@H](O)[C@@H]2[C@@H]3C(=O)N(C[C@@H]4CCCO4)C(=O)[C@H]3CC[C@@H]12,·,·,18%,·,·,·
c1ccc(-c2nnc(SCc3nc4ccccc4[nH]3)n2Cc2ccco2)nc1,?,50µM*,-6%,?,14%,-4%
Cc1ccc(CNC(=O)c2ccc3c(=O)n(CCCN4CCCC4=O)c(=S)[nH]c3c2)cc1,6%,?,3%,-16%,42%,·
CC(C)Cn1c(=O)c(CCC(=O)Nc2ccc(N3CCOCC3)cc2)nc2cc(Cl)ccc21,-10%,-14%,10%,-36%,19%,·
Cc1ccc2[nH]c(C)c(/C=C/c3cc[n+](C)cc3)c2c1,-22%,-100%,-11%,?,-18%,·
O=C(COC(=O)c1ccc(Br)o1)Nc1ccc(N2CCOCC2)cc1,-22%,22µM*,·,-4%,14%,-11%
Cn1c(SCc2ccccc2)nccc1=O,-8%,·,·,·,26%,·
c1ccc(CSc2nc3ccccc3[nH]2)cc1,3%,0%,6%,5%,44%,·
COc1ccc(N2CCN(CCCNC(=O)c3cc4sccc4n3C)CC2)cc1,32µM*,14µM*,10%,40µM*,-52%,?
COc1cc(OC)c(-c2c3cc(O)c(=O)cc-3oc3cc(O)c(O)cc23)cc1OC,1.1µM*,10µM*,16µM*,1.1µM*,-90%,0.79µM*
Nc1ccc(S(=O)(=O)NCc2ccccc2)cc1,·,1%[12.7 µM],12%,·,·,·
Cc1ccc(C(=O)C(C(=O)/C=C/c2ccccc2)=C2SCCCS2)cc1,?,7.1µM*,-11%,?,?,?
CCn1cc(C(=O)O)c(=O)c2cc(F)c(N/N=C/c3ccccc3[N+](=O)[O-])cc21,6%,23%[59 µM],-11%,-32%,22%,11%
